Results reported in ChEMBL document CHEMBL3988442, “University of Dundee, Small-Polar-MMV Screening Library” (2021).
“And” between values parts separate entries of the source, which are not always exact repeats. Identical values can stand only once. About 290 (0.85%) of roughly 34,000 compounds showed an effect of 50% or more. This is one part of a sample in which strong results are shown more often than they occur.

System: Plasmodium falciparum
Assay: Plasmodium falciparum sporozoite viability assay
Assay type: functional, organism-based
Parameters: scale not given: in the data most compounds retested in dose-response had high values

NC(=O)c1cn[nH]c1C1CCCN1C(=O)c1ccccc1 (stereo not drawn)
Percent Effect: -3.133%

CC(C)c1nc2c(n1C)CCN(Cc1nc(-c3cccs3)no1)C2
Percent Effect (10 mM as filed; unlikely as a test dose): 44.7% and 61.16% and 58.76%

COc1ccc(NC(=O)c2ccc(CN3CC[C@H](O)C3)cc2)c(OC)n1
Percent Effect (10 mM as filed; unlikely as a test dose): -15.85% and -8.926%

OCC1CCCN1c1cc(N2CCc3ccccc3C2)ncn1 (stereo not drawn)
Percent Effect: 3.468%

c1cncc(CCc2nc(C3CC3)nn2-c2ccc3c(c2)OCCO3)c1
Percent Effect (10 mM as filed; unlikely as a test dose): 41.36% and 42.97%

CCc1ccc(C(=O)NCc2ccnc(N3CCN(C)CC3)c2)o1
Percent Effect: 8.293%

O=S1(=O)CCC(N(Cc2nc(-c3ccccn3)no2)Cc2cccs2)C1 (stereo not drawn)
Percent Effect: 22.13%

COc1ccc(COCC(=O)N2CCN(CC(C)(C)O)CC2)cc1
Percent Effect (10 mM as filed; unlikely as a test dose): 7.514% and -16.19% and -8.725%

CCn1cc(CNc2ccc(N(C)CCOC)cn2)cn1
Percent Effect (10 mM as filed; unlikely as a test dose): 4.885% and 7.278%

Cc1nn2c(N3CCC(O)CC3)cc(-c3ccccc3)nc2c1C
Percent Effect: -9.448%

CNc1cc(C)nc(C2CN(Cc3ccc(Cl)cn3)CCO2)c1 (stereo not drawn)
Percent Effect: 20.7%

OC1CCN(c2ccccc2NCc2nc(-c3cccs3)no2)CC1
Percent Effect (10 mM as filed; unlikely as a test dose): 22.91% and 47.25% and 30.27%

Cc1ccc(-c2noc([C@@H]3Cc4nc[nH]c4CN3)n2)cc1
Percent Effect (10 mM as filed; unlikely as a test dose): 79.76% and 77.83%

Cn1cnc2c1CCN(Cc1csc(-c3ccsc3)n1)C2
Percent Effect (10 mM as filed; unlikely as a test dose): 58.75% and 42.56% and 36.07%

CN(C)CCNC(=O)c1sc2ccccc2c1C1CCC(CN)CC1.Cl (stereo not drawn)
Percent Effect: 13.87%

Cc1cc(CN2CCOC(Cn3nc(C)cc3C)C2)on1 (stereo not drawn)
Percent Effect: 2.612%

Cc1cc(C(=O)O)cc(S(=O)(=O)Nc2ccc3c(c2)OCCCO3)c1C
Percent Effect (10 mM as filed; unlikely as a test dose): 3.546% and -0.5757% and 17.55%

CC(=O)N1CCN(C(=O)Nc2cnc3c(cnn3C(C)C)c2)CC1
Percent Effect: 25.32%

COCCC(=O)N1CC[C@@H](N(C)C)[C@@H]1Cc1ccccc1
Percent Effect: -9.112%

c1cnc(-c2nc(CN3CCC(c4ccn[nH]4)CC3)cs2)nc1
Percent Effect: 5.764%

Cl.Cn1ccnc1CNC(=O)c1cnc(C2CCNCC2)cn1
Percent Effect: 2.787%

Cc1nc(-c2ccsc2)sc1C(=O)N1CCn2c(C)nnc2C1
Percent Effect: 4.116%

Cc1cnn(CCNCc2c(C(C)C)nn(C)c2Cl)c1
Percent Effect: -5.882%

CC(NC(=O)c1cc(C(C)C)[nH]n1)C(=O)Nc1ccccc1 (stereo not drawn)
Percent Effect (10 mM as filed; unlikely as a test dose): 72.25% and 63.23% and 81.29%

CN(C)CCOCC1CN(Cc2ccc(F)cc2)Cc2nnn(C)c21.O=C(O)C(F)(F)F.O=C(O)C(F)(F)F (stereo not drawn)
Percent Effect: 3.947%

Cn1ncc2c1CCCC2NCc1cnc(-c2ccccc2)nc1 (stereo not drawn)
Percent Effect: 18.56%

COc1cccc(-n2nnc(C(=O)N3CCN(C(C)=O)CC3)c2C)c1
Percent Effect: 6.024%

CNCC(=O)N[C@H]1CN(c2nc(C)c3c(n2)CCCC3)C[C@@H]1C1CC1
Percent Effect (10 mM as filed; unlikely as a test dose): 74.85% and 85.09%

O=C(c1cccnc1)N1Cc2ccccc2OCC1Cn1ccnc1 (stereo not drawn)
Percent Effect: -1.384%

Cn1ncc2c1CCCC2NCc1cccnc1 (stereo not drawn)
Percent Effect: 6.267%

CCCNC(=O)c1cc(C2CCCN(Cc3ccccn3)C2)no1 (stereo not drawn)
Percent Effect: 2.586%

COCCN(Cc1cccc(C#N)c1)Cc1nc(C)no1
Percent Effect (10 mM as filed; unlikely as a test dose): 48.82% and 52.01%

Cc1cccc(NC(=O)c2sccc2C)n1
Percent Effect: 7.103%

CC(=O)N1Cc2ccccc2C[C@H]1C(=O)Nc1ccccn1
Percent Effect (10 mM as filed; unlikely as a test dose): 80.79% and 67.33%

Cc1cccc(NC(=O)c2[nH]nc(C(C)C)c2Br)n1
Percent Effect (10 mM as filed; unlikely as a test dose): 102.6% and 98.53% and 104.2%

Cl.O=S1(=O)CCC(NCCn2cncc2-c2ccc3c(c2)CCCO3)C1 (stereo not drawn)
Percent Effect: -8.887%

NC(=O)c1ccc(CN2CCCC(O)C2)cc1 (stereo not drawn)
Percent Effect: -1.578%

c1ccc(-c2nc(CNC3CCc4ncnn4C3)cs2)cc1 (stereo not drawn)
Percent Effect: 1.596%

CN(Cc1ccoc1)c1ccc(-c2nccn2C)nn1
Percent Effect (10 mM as filed; unlikely as a test dose): -6.958% and -8.789%

COC(=O)c1sc(NCc2ccc(N3CCC(O)CC3)c(F)c2)nc1Cl
Percent Effect (10 mM as filed; unlikely as a test dose): -24.87% and -16.11% and -1.959%

COc1cccc(O[C@H]2CCN(c3nc(C)cc(C)n3)CC[C@@H]2O)c1
Percent Effect: 11.61%

CC(C)c1nc2c(n1C)CCN(Cc1nc(-c3ccsc3)no1)C2
Percent Effect (10 mM as filed; unlikely as a test dose): 73.25% and 58.56% and 70.51%

Cc1ccccc1OCCC(=O)N1CCC(c2nncn2C)CC1
Percent Effect (10 mM as filed; unlikely as a test dose): 2.17% and -2.919% and 0.9191%

CCCN(C(=O)c1cnccn1)c1nc2c(s1)CCc1c-2cnn1C
Percent Effect: 1.308%

COCCOc1ncccc1NCc1nc2ccccc2n1C
Percent Effect (10 mM as filed; unlikely as a test dose): 12.39% and -0.3581% and 11.74%

CN1CCN(Cc2cnc3n2CCN(Cc2cccs2)C3)CC1.O=C(O)C(F)(F)F.O=C(O)C(F)(F)F.O=C(O)C(F)(F)F
Percent Effect: -13.03%

Cc1cnn(CC2CN(CC(=O)Nc3ccnn3C(C)C)CCO2)c1 (stereo not drawn)
Percent Effect: 2.692%

Cc1ccc(NC(=O)Cn2cc(I)cn2)cc1
Percent Effect (10 mM as filed; unlikely as a test dose): -17.48% and -21.7% and -14.78%

O=C(CO)N1CCC(CCc2ccnc(Nc3cnccn3)c2)CC1
Percent Effect: -3.121%

Cc1ccccc1OCCCC(=O)NCC1CN(C)CCO1 (stereo not drawn)
Percent Effect (10 mM as filed; unlikely as a test dose): 6.067% and -2.638% and -0.6996%

Cc1ccnc(NC(=O)c2ccc(-n3ncc(C#N)c3N)cc2)c1
Percent Effect: 11.53%

Cc1cnccc1CN1Cc2ccccc2O[C@]2(CC[C@H](CO)CC2)C1
Percent Effect: 13.72%

CNc1nc(N2C[C@H](NC(=O)CCOC)[C@@H](C3CC3)C2)nc2c1CCC2
Percent Effect (10 mM as filed; unlikely as a test dose): -17.73% and -19.53%

Cc1cc(C(F)(F)F)n2nc(C3CCN(S(C)(=O)=O)CC3)cc2n1
Percent Effect (10 mM as filed; unlikely as a test dose): -9.274% and -13.96% and -8.495%

CCN1CC[C@@H]2OC[C@H](C(=O)NCc3cccs3)C[C@@H]2C1
Percent Effect: 18.4%

Cc1cccc(-c2noc(CN3CCOCC3C)n2)c1 (stereo not drawn)
Percent Effect: 5.079%

O=C(c1ccncc1)N1CCc2[nH]nc(Nc3ccccc3)c2C1
Percent Effect: -2.217%

CC(=O)NCC(=O)N1CCOC(c2cccc(N)n2)C1 (stereo not drawn)
Percent Effect: 2.685%

C[C@H](NS(C)(=O)=O)C(=O)NCc1cc(-c2ccco2)n[nH]1
Percent Effect: -6.52%

CN1CCC(CCc2ccnc(Nc3cnccn3)c2)CC1
Percent Effect: -4.215%

Cl.c1ccc(-c2cc(CNCCCC3CCOC3)c3nnnn3c2)cc1 (stereo not drawn)
Percent Effect: -4.775%

CNC(=O)CN1CCCC12CCN(C(=O)c1ccccc1F)CC2.O=C(O)C(F)(F)F
Percent Effect: -2.189%

COc1ccc(-c2cnc(N(C)C)nc2C2CNCCO2)cc1.Cl (stereo not drawn)
Percent Effect: 3.932%

COCc1noc(-c2ccc(N3CCCCC3CO)nc2)n1 (stereo not drawn)
Percent Effect (10 mM as filed; unlikely as a test dose): 100.3% and 99.37% and 102%

CC(C)(C)n1ncc2c(=O)n(CC(=O)NCc3ccccc3Cl)cnc21
Percent Effect (10 mM as filed; unlikely as a test dose): 89.9% and 78.88%

Cc1nc(CN2CCCC(NCc3nc4ccccc4s3)C2)no1 (stereo not drawn)
Percent Effect: 12.82%

O=C1C(NCc2nnc3n2CCCC3)CCCN1c1ccccc1 (stereo not drawn)
Percent Effect: 6.53%

CN(C)C(=O)CN1CCC2(CCN(S(C)(=O)=O)CC2)C1=O
Percent Effect: 9.72%

O=C(CN1CCCC1c1noc(C2CC2)n1)NCCc1ccsc1 (stereo not drawn)
Percent Effect: 13.6%

COCCCN1Cc2cccc(NC(=O)c3cc(F)cc(F)c3)c2C1
Percent Effect (10 mM as filed; unlikely as a test dose): -15.93% and -21.99% and -27.51%

COc1ccc(-c2ccc(C3CNCCO3)nc2)cc1.Cl (stereo not drawn)
Percent Effect (10 mM as filed; unlikely as a test dose): 82.18% and 93.08% and 86.88%

Cc1cnn(CC2CN(Cc3nc4ccccc4nc3C)CCO2)c1 (stereo not drawn)
Percent Effect: -7.63%

O=C(O)c1ccccc1-c1ccc(CN2CCOCC2)cn1
Percent Effect: 6.918%

CN1CCC(c2n[nH]cc2-c2ccnc(N)c2)C1 (stereo not drawn)
Percent Effect: 2.531%

CC(=O)N1CCCC1C(=O)NCCOc1cccc(F)c1 (stereo not drawn)
Percent Effect: -6.239%

COCCC(=O)N[C@H]1CN(c2nc(C)c3c(n2)CCCC3)C[C@@H]1C1CC1
Percent Effect (10 mM as filed; unlikely as a test dose): 37.56% and 25.17%

CNC(=O)c1ccc(C2CN(C(=O)COC)CCO2)nc1 (stereo not drawn)
Percent Effect: -16.96%

COCCS(=O)(=O)N(Cc1cscn1)c1ccccc1
Percent Effect: 1.643%

CNC(=O)CCNC(=O)CCc1c(C)nc2cc(O)nn2c1C
Percent Effect: 8.263%

Cc1cccc(CNC2CCCc3c2cnn3C)c1.Cl (stereo not drawn)
Percent Effect: -1.28%

CSc1ccc(-c2nc(CN3CCC(NC(C)=O)CC3)c(C)o2)cc1
Percent Effect (10 mM as filed; unlikely as a test dose): 0.03712% and -0.9585% and 6.229%

c1csc(-c2noc(CN3CCc4c(ncn4C4CC4)C3)n2)c1
Percent Effect (10 mM as filed; unlikely as a test dose): 59.38% and 60.81%

O[C@H]1CN(Cc2c[nH]nc2-c2ccccc2)CC[C@@]12CCCO2
Percent Effect: 16.42%

Cc1n[nH]c(C2CN(C(=O)c3cc4c(s3)CCCC4)CCO2)n1 (stereo not drawn)
Percent Effect (10 mM as filed; unlikely as a test dose): 11.47% and -8.902% and 7.352%

CN1CC(=O)N(c2cccc(F)c2)CC12CCN(CC1CC1)C2.O=C(O)C(F)(F)F.O=C(O)C(F)(F)F (stereo not drawn)
Percent Effect: -25.37%

Cl.Cn1ncc2c1CCCC2NCc1cc(Br)cs1 (stereo not drawn)
Percent Effect (10 mM as filed; unlikely as a test dose): 6.252% and 7.152% and 13.18%

CN(Cc1nnc(-c2ccco2)o1)Cc1nc2c(s1)CCCC2
Percent Effect (10 mM as filed; unlikely as a test dose): -11.23% and -0.3712% and 0.4353%

O=C(O)C(F)(F)F.O=C(O)C(F)(F)F.c1cncc(C2COC3(CCN(Cc4cccs4)CC3)C2)c1 (stereo not drawn)
Percent Effect: -1.667%

CC(C1CC1)N(C)C(=O)c1cnc(-c2ccc3c(c2)OCO3)s1 (stereo not drawn)
Percent Effect (10 mM as filed; unlikely as a test dose): 53.72% and 75.58% and 50.81%

Cl.c1cc(OCc2ccc3c(c2)OCO3)ccc1CNC1CC1
Percent Effect (10 mM as filed; unlikely as a test dose): 33.09% and 60.95% and 82.86%

Cc1cncc(NC(=O)c2ccc(CN3CCCC(C(N)=O)C3)cc2)c1 (stereo not drawn)
Percent Effect (10 mM as filed; unlikely as a test dose): -5.227% and 10.36%

CCCOC(=O)N1CCn2nc(-c3nc4ccccc4n3C)cc2C1
Percent Effect (10 mM as filed; unlikely as a test dose): 47.05% and 19.27%

Cc1ccc(-c2nnc(CN3CCc4cnc(C)nc4C3)o2)cc1
Percent Effect (10 mM as filed; unlikely as a test dose): 3.206% and -6.075% and -3.091%
